About 79,000 compounds went through this panel and 15% of them were active in at least one assay; those are over-represented in the sample as a whole. Cut-off read from the data, not from the text of the source: active = growth inhibition above about 70%; inactive = the rest. Where a SMILES comes first, the peptide text is derived from it. [ ]: non-standard residue; d: D form. Abu = CC[CH](N)C(=O)O
Columns and labels:
[1] = NCI Yeast Anticancer Drug Screen. Data for the rad50 strain (AID 155);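 note: 0% = growth of vehicle-only cultures of the same strain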; settings: S. cerevisiae rad50 strain growth inhibition; at 50.0 µM; stronger effect = higher value
How it was run: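 DNA repair mutant yeast, compound exposure, growth read-out; inhibition is taken relative to vehicle.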

[2] = NCI Yeast Anticancer Drug Screen. Data for the mec2-1 strain (AID 157); settings: S. cerevisiae mec2-1 strain, at 50.0 µM, stronger effect = higher value
How it was run: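 mec2-1 yeast strain, carrying an alteration in DNA damage repair or cell cycle control, was exposed to compounds; growth inhibition was measured relative to vehicle-treated controls.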

[3] = NCI Yeast Anticancer Drug Screen. Data for the sgs1 mgt1 strain (AID 161);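 note: 0% = growth of cultures given vehicle only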; settings: S. cerevisiae sgs1 mgt1 strain, at 50.0 µM, stronger effect = higher value
How it was run: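 Growth of a repair-deficient yeast mutant was monitored after compound treatment and expressed as inhibition relative to vehicle-treated cultures.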

[4] = NCI Yeast Anticancer Drug Screen. Data for the cln2 rad14 strain (AID 165);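 note: 0% = growth equal to vehicle treated cultures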; settings: S. cerevisiae cln2 rad14 strain, at 50.0 µM, stronger effect = higher value
How it was run: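 Yeast carrying cln2 and rad14 alterations (cell cycle control and DNA damage repair) were exposed to compounds. Growth inhibition was measured against vehicle-treated controls.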

[5] = NCI Yeast Anticancer Drug Screen. Data for the bub3 strain (AID 167); settings: S. cerevisiae bub3 mutant strain, at 50.0 µM, stronger effect = higher value
How it was run: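 In this screen, a yeast mutant lacking normal mitotic checkpoint function is challenged with compound. Relative growth versus vehicle gives the inhibition value.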

[6] = NCI Yeast Anticancer Drug Screen. Data for the mlh1 rad18 strain (AID 175); settings: S. cerevisiae mlh1 rad18 strain growth inhibition; at 50.0 µM; stronger effect = higher value
How it was run: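 Growth inhibition of the yeast strain was measured after compound exposure and expressed relative to vehicle-treated controls. The strain carries defined defects in DNA damage repair.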

Measured: growth inhibition

O=P(c1ccccc1)(c1ccccc1)c1ccccc1OCCOCCOc1ccccc1P(=O)(c1ccccc1)c1ccccc1
inactive: [1] -7.2% | [2] -3.75% | [3] 5.9% | [4] -16.8% | [5] 0.35% | [6] 13.9%

CCN(CC)Cc1ccc([NH-])c([NH-])c1.CCN(CC)Cc1ccc([NH-])c([NH-])c1.[Cl][Pt+2][Cl].[Cl][Pt+2][Cl].[Cl][Pt+2][Cl]
inactive: [1] 27.4% | [2] 36.6% | [3] 35.6% | [4] 25.6% | [5] 29.2% | [6] 48.5%

NC(=O)NCP(=O)(CNC(N)=O)CNC(N)=O
inactive: [1] -20% | [2] -7.3% | [3] -4.25% | [4] -20.4% | [5] 32.8% | [6] 4.95%

O=[N+]([O-])c1ccc(N=P(c2ccccc2)(c2ccccc2)c2ccccc2)n2nnnc12
inactive: [1] 1.25% | [2] -27.8% | [3] -4.65% | [4] -10.2% | [5] -15.2% | [6] -6.85%

CCCCCCCCCCCCCCCC/C(=C\c1ccc2ccccc2c1)[N+](=O)[O-]
inactive: [1] -29.2% | [2] -10.7% | [3] -24.6% | [4] -38.3% | [5] -1.75% | [6] -10%

CC(=O)O[C@H]1CCN2C(=O)C=CC(OCc3ccccc3)C12 (some centres not stated)
inactive: [1] 3.8% | [2] -15.3% | [3] 11.1% | [4] 13.2% | [5] -5.95% | [6] 3.6%

O=C(O)c1cc(Br)cc([N+](=O)[O-])c1
inactive: [1] -9.15% | [2] 15.1% | [3] -14.9% | [4] -49.3% | [5] -16.2% | [6] 21.1%

CC(C)(C)C1COC(c2ccccc2)(c2ccccc2)C1 (configuration not stated)
inactive: [1] -24.6% | [2] -1.55% | [3] 8.7% | [4] -26.5% | [5] -2.4% | [6] -15.3%

COc1ccc(C2CC(=O)N(c3nccc(C)n3)C(=O)C2)cc1
inactive: [1] 13.5% | [2] 14.4% | [3] 15.9% | [4] -19.1% | [5] -16.5% | [6] 14.2%

CCCCCCCCOC(=O)Nc1cccc2ccccc12
inactive: [1] -12.8% | [2] -11.2% | [3] -2.6% | [4] -39.7% | [5] -4.35% | [6] -9.2%

NC(=O)CCC(N)=O
inactive: [1] 22.6% | [2] 5.75% | [3] 5.25% | [4] -5.4% | [5] 17.1% | [6] 1.45%

OCC1CC2c3ccccc3C1c1ccccc12 (configuration not stated)
inactive: [1] -12% | [2] -22.1% | [3] -12.1% | [4] -0.05% | [5] -28.4% | [6] -6.75%

CCOCCOC(=O)OCCOCC
inactive: [1] 10.3% | [2] 1.9% | [3] 22.4% | [4] -4.3% | [5] 12.1% | [6] 28%

Cc1ccc(S(=O)(=O)CC(O)(C(C)C)C(C)C)cc1
inactive: [1] -19% | [2] -8.6% | [3] -14.2% | [4] 12.8% | [5] 16.6% | [6] -17.4%

CC(C)(O)CC(C)(c1ccccc1)c1ccccc1
inactive: [1] -9.95% | [2] 0.75% | [3] -1.25% | [4] -39% | [5] -13.1% | [6] -15.2%

CCCOCOCCC
inactive: [1] -22.5% | [2] 0.05% | [3] -13.2% | [4] -28.4% | [5] 11.7% | [6] -27.5%

CCC(N)C(=O)NC(C(N)=O)C(C)C (configuration not stated) (H-[Abu]-Val-NH2; configuration not given here)
inactive: [1] 11.1% | [2] -9.75% | [3] -1.55% | [4] -42.4% | [5] -4.7% | [6] 13.2%

COC(=O)C(=O)C(C(=O)C=C(C)C)C(=O)C(=O)Nc1cccc(C(C)=O)c1 (configuration not stated)
inactive: [1] -18.4% | [2] -8.25% | [3] -14.7% | [4] 16.4% | [5] -13.2% | [6] -26.2%

CC1=Nc2nc(=N)nc3cccc(n23)N1
inactive: [1] -3.55% | [2] -6.55% | [3] -7% | [4] -6% | [5] -7.7% | [6] 5.95%

O=C1C(=C(c2ccccc2)N2CCCCC2)C(=O)c2ccccc21
inactive: [1] 14.9% | [2] -3.6% | [3] 15.1% | [4] -7.75% | [5] 19.3% | [6] 3.2%

CN1N=Nc2ccccc2C1(O)c1ccccc1 (configuration not stated)
inactive: [1] 8.7% | [2] -3.05% | [3] 0.25% | [4] -18.6% | [5] -11.9% | [6] 6.9%

COC(=O)c1c(C(=O)OC)c(C(c2ccccc2)c2ccccc2)n(-c2ccccc2)c1Cl
inactive: [1] -17.6% | [2] -21.1% | [3] 0.6% | [4] 0.65% | [5] -18.3% | [6] 1.2%

COC1=C(C(c2cc(OC)c(OC)c(OC)c2)c2cc3c(cc2OC)OCO3)C(=O)OC1 (configuration not stated)
inactive: [1] -18.6% | [2] -5.9% | [3] -2.9% | [4] 6.25% | [5] 1.1% | [6] 13.4%

CC1(C#N)CCCC(c2ccccc2)(c2ccccc2)C1=O (configuration not stated)
inactive: [1] 43.2% | [2] 40.5% | [3] 49.2% | [4] -9.25% | [5] 23.9% | [6] 34.5%

COc1ccccc1N1C(=O)/C(=N\OC(=O)c2c(-c3c(Cl)cccc3Cl)noc2C)SC1=S
inactive: [1] -13.9% | [2] -26.6% | [3] -19.5% | [4] 11% | [5] -34.8% | [6] -0.2%

CC(=O)CC(=O)C(F)(F)F
inactive: [1] 14% | [2] -3.35% | [3] -20.5% | [4] 9.8% | [5] 7.3% | [6] 4.75%

CCC(C)C/C(C)=N\NC(N)=O (configuration not stated)
inactive: [1] 1.75% | [2] 0.1% | [3] 3.1% | [4] 9.2% | [5] -4.75% | [6] 6.25%

N/N=C1\C(Cl)=C(Cl)c2ccccc21
inactive: [1] 6.65% | [2] -6.35% | [3] 10.2% | [4] -11.8% | [5] 2.95% | [6] 8.3%

O=C(Cl)c1cc(-c2ccc(Cl)cc2)nc2c(-c3ccccc3)cccc12
inactive: [1] -4.05% | [2] 9.15% | [3] -9.4% | [4] -38.5% | [5] -0.35% | [6] 8.5%

CCOc1ccc(Nc2ccc3c(O)cc(S(=O)(=O)O)cc3c2)cc1
inactive: [1] 0.9% | [2] -7.35% | [3] -5.75% | [4] -20.4% | [5] 38.5% | [6] 12.8%

CCCCCCCCCCCCCCCCOc1ccc(C(=O)O)cc1
inactive: [1] 1.4% | [2] 0.75% | [3] 5.3% | [4] 8.35% | [5] 3% | [6] -16%

CC1(C(N)=O)CCC1
inactive: [1] 1.8% | [2] -15.4% | [3] -18.4% | [4] -24.1% | [5] 10.2% | [6] -20.9%

CN(C)c1ccn(C2OC(CO)C(O)C2SC(C)(C)C)c(=O)n1 (configuration not stated)
inactive: [1] -1.2% | [2] 3.95% | [3] -2.05% | [4] 10.8% | [5] -1.25% | [6] 13.8%

COc1cc2nccnc2cc1OC
inactive: [1] 10.1% | [2] 7.05% | [3] 3.35% | [4] -7.45% | [5] 6.55% | [6] 21.2%

CC1=NS(=O)(=O)c2ccccc2N1
inactive: [1] 0.3% | [2] -4.4% | [3] 4.75% | [4] 15.9% | [5] 4.45% | [6] 10.2%

CC1C=CC(C)S(=O)N1C(=O)Cc1ccccc1 (configuration not stated)
inactive: [1] -2.6% | [2] -14.6% | [3] -9.35% | [4] -16.9% | [5] -25.5% | [6] -19.6%

CC1(C)COC(c2c(F)cccc2Cl)=N1
inactive: [1] 3% | [2] -13.8% | [3] 6.2% | [4] 22.4% | [5] 11.7% | [6] 13.2%

— PubChem BioAssay (NCI)
